From the supplement of paper PMC10849652
Targets with a hit are over-represented here; the source holds about 7,900 in all. About 0.6% of all pairs of compound and target were hits.

compound: CN1CCN(CCOc2cc(OC3CCOCC3)c3c(Nc4c(Cl)ccc5c4OCO5)ncnc3c2)CC1 [saracatinib]; test: log2 fold change, soluble protein after heating vs DMSO (PISA); higher = thermal stabilisation; K562 cells, 10 uM, 30 min; active = over 0.2 and 3.5 SD of the protein, either way, in both replicates (recomputed)
Outline: (§1)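 K562 cells at 2×10^6 cells/mL were given 10 μM compound for 30 min. Aliquots then went through 3 min of heating across 48°C-58°C, were pooled, and were extracted in PBS with 0.5% NP-40 at 4°C, and the supernatant after 21,000xg for 90 min was quantified by TMTpro 16plex LC-MS/MS with channel sums equalised. Thermal stability relative to control samples, from duplicates, is given as log2 fold change.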

Chain of UniProt P46063 (P46063 whole entry, looked up): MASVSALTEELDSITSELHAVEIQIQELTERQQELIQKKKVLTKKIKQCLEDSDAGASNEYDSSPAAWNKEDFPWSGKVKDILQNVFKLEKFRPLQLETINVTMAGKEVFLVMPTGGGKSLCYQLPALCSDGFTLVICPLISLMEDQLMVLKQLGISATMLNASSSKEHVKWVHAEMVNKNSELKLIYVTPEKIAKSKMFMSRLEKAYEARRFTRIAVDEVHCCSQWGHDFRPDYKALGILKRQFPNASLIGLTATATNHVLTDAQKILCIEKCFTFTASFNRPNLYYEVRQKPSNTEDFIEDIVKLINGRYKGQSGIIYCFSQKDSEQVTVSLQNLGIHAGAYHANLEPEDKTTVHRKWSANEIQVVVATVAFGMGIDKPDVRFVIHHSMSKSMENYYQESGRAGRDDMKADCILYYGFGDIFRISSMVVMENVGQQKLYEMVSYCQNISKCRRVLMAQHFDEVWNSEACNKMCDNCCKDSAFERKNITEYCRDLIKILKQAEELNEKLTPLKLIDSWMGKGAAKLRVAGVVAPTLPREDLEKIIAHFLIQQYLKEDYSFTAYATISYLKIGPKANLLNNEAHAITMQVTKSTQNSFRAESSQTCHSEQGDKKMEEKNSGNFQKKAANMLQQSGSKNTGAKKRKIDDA
Chain of UniProt Q5JTH9 (Q5JTH9 whole entry, looked up): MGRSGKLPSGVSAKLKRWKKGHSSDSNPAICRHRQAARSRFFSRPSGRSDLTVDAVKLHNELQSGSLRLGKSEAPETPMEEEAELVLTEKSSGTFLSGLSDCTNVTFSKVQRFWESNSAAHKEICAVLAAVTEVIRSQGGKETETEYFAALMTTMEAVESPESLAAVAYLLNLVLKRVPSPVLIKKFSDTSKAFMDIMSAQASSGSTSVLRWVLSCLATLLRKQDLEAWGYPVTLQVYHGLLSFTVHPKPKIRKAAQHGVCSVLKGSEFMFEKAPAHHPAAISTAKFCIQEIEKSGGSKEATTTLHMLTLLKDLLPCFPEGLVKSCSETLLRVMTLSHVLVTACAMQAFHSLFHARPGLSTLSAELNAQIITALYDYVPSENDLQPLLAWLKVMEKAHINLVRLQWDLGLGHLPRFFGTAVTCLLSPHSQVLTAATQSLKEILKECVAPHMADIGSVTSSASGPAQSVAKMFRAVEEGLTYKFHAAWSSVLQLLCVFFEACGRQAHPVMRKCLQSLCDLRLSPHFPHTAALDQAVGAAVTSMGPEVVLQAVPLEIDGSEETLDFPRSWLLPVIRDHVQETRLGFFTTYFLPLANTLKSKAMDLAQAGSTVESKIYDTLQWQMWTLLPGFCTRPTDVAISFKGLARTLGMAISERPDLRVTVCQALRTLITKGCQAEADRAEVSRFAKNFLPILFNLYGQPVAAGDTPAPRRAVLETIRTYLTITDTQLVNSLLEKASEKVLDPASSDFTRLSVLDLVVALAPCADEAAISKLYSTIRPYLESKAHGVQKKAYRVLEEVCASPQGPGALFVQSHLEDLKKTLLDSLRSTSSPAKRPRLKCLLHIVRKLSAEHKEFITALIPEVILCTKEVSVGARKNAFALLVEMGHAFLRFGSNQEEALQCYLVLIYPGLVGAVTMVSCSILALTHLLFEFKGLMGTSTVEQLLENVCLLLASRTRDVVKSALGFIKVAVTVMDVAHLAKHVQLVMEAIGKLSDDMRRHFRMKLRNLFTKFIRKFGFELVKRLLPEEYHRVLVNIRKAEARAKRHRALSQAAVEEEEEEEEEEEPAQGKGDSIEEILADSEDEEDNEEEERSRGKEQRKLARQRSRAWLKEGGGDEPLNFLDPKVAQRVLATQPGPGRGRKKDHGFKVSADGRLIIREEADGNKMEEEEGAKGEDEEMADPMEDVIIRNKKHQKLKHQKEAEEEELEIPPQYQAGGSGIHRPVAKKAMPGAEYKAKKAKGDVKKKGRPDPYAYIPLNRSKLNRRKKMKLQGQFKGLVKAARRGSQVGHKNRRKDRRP
Chain of UniProt Q99590 (Q99590 whole entry, looked up): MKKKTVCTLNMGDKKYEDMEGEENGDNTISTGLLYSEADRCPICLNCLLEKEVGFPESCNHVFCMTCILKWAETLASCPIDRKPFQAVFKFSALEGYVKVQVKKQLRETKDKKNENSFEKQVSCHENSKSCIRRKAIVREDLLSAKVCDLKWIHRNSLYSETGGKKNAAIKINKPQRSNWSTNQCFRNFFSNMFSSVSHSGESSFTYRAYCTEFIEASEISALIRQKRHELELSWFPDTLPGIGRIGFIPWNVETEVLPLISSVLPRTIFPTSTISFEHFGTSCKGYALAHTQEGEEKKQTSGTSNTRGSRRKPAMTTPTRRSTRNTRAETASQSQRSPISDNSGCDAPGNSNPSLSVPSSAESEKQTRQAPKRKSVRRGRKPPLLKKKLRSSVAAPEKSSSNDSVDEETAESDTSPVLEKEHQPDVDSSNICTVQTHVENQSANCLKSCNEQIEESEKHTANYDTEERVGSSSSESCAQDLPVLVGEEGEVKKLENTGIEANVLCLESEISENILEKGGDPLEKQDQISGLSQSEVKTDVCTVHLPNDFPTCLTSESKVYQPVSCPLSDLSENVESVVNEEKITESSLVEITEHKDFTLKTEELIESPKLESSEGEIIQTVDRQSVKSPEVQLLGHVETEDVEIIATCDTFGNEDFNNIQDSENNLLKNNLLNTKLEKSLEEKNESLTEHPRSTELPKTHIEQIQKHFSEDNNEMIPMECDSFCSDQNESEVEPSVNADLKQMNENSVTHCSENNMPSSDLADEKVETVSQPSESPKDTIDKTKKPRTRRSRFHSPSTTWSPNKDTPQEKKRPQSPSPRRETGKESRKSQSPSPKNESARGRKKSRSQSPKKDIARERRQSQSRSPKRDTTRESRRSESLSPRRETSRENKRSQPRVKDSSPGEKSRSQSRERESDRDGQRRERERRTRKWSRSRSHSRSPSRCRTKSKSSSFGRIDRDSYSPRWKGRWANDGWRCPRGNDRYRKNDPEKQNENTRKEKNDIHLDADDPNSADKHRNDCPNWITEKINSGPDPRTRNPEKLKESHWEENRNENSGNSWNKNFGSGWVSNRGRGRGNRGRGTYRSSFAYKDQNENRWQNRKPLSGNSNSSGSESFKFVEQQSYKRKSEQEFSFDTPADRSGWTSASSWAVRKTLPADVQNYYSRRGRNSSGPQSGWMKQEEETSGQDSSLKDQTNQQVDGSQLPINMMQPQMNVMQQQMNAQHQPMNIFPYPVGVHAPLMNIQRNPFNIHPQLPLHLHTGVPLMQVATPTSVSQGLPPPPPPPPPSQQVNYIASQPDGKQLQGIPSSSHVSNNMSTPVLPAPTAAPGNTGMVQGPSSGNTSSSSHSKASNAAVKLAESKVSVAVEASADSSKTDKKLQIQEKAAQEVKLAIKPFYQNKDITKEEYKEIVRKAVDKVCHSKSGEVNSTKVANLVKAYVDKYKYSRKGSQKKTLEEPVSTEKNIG
Chain of UniProt Q9NQG5 (Q9NQG5 whole entry, looked up): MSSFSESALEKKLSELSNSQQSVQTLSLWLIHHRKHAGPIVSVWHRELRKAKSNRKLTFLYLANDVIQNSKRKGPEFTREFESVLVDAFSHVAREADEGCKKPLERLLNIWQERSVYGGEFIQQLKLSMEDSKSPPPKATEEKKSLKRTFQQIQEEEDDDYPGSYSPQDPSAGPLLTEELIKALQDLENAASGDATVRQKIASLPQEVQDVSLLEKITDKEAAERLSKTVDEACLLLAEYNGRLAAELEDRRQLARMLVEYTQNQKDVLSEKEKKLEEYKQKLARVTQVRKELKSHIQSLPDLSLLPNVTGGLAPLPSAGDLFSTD
Chain of UniProt Q96EU6 (Q96EU6 whole entry, looked up): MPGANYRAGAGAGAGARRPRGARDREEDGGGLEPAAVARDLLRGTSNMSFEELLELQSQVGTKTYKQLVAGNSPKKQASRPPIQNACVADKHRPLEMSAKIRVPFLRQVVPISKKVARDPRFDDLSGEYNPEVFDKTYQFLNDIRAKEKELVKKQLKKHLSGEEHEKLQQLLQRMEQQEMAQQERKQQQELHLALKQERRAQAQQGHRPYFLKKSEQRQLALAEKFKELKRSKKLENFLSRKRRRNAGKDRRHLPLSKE
Chain of UniProt O95059 (O95059 whole entry, looked up): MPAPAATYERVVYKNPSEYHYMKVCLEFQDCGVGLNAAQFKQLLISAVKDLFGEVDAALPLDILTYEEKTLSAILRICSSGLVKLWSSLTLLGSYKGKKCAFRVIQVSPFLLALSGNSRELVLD
Chain of UniProt O43818 (O43818 whole entry, looked up): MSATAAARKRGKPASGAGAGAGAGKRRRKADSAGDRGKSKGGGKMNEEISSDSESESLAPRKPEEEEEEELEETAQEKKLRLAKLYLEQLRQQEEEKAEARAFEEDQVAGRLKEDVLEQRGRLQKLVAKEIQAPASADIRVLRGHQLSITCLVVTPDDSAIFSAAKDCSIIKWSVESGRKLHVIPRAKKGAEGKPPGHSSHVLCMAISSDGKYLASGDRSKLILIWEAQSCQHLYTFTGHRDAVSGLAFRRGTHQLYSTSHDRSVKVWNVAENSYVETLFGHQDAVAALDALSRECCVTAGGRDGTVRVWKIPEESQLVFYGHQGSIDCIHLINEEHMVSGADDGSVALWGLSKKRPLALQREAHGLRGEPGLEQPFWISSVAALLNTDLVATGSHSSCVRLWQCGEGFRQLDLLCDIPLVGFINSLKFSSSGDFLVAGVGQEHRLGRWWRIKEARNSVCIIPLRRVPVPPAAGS
Chain of UniProt O75792 (O75792 whole entry, looked up): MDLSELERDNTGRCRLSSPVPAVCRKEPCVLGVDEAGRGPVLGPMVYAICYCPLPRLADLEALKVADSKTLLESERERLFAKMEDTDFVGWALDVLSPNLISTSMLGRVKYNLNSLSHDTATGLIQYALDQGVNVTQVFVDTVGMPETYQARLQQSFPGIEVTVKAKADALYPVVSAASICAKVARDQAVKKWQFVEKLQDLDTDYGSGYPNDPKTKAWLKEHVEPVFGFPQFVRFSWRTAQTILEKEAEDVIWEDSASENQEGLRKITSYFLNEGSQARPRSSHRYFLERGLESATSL

Row | Target | log2 fold change
1 | SCAF11 (UniProt Q99590) | 0.075 (inactive)
2 | SASH1 (UniProt O94885) | -0.081 (inactive)
3 | RRP9 (UniProt O43818) | 0.08 (inactive)
4 | SLC1A5 (UniProt Q15758) | 0 (inactive)
5 | RRP12 (UniProt Q5JTH9) | -0.024 (inactive)
6 | RSRC2 (UniProt Q7L4I2) | 0.015 (inactive)
7 | RBM17 (UniProt Q96I25) | 0.005 (inactive)
8 | RAB8B (UniProt Q92930) | 0.084 (inactive)
9 | RPP14 (UniProt O95059) | 0.064 (inactive)
10 | RNASEH2A (UniProt O75792) | -0.071 (inactive)
11 | RNF187 (UniProt Q5TA31) | -0.069 (inactive)
12 | SCO2 (UniProt O43819) | 0.034 (inactive)
13 | RPL31 (UniProt P62899) | -0.068 (inactive)
14 | RSRC1 (UniProt Q96IZ7) | 0.04 (inactive)
15 | RNF14 (UniProt Q9UBS8) | -0.02 (inactive)
16 | SCAF8 isoform 2 (UniProt Q9UPN6) | -0.078 (inactive)
17 | RBM4 (UniProt Q9BWF3) | 0.024 (inactive)

Row | Target | log2 fold change
18 | RPRD1B (UniProt Q9NQG5) | -0.014 (inactive)
19 | RNF2 (UniProt Q99496) | 0.025 (inactive)
20 | RPTOR (UniProt Q8N122) | -0.005 (inactive)
21 | SLC12A5 (UniProt Q9H2X9) | -0.152 (inactive)
22 | RPS6KA1 isoform 2 (UniProt Q15418) | 0.02 (inactive)
23 | RCN3 (UniProt Q96D15) | 0.033 (inactive)
24 | RRP36 (UniProt Q96EU6) | -0.021 (inactive)
25 | RTN4IP1 (UniProt Q8WWV3) | -0.264 (inactive)
26 | RPS4X (UniProt P62701) | -0.164 (inactive)
27 | RECQL (UniProt P46063) | 0.053 (inactive)
28 | RPS27A (UniProt P62979) | 0.029 (inactive)
29 | RAC3 (UniProt P60763) | 0.036 (inactive)
30 | SART3, A0A499FI31 | -0.011 (inactive)
31 | RAC1 (UniProt P63000) | 0.097 (inactive)
32 | RBM22 (UniProt Q9NW64) | 0.016 (inactive)
33 | RFC3 (UniProt P40938) | -0.021 (inactive)

compound: CN1CCN(c2nc(C3=C(c4c[nH]c5ccccc45)C(=O)NC3=O)c3ccccc3n2)CC1 [sotrastaurin]; test: as above
Outline: as §1

Row | Target | log2 fold change
34 | SCAF11 (UniProt Q99590) | 0.227 (inactive)
35 | SASH1 (UniProt O94885) | -0.043 (inactive)
36 | RRP9 (UniProt O43818) | 0.044 (inactive)
37 | SLC1A5 (UniProt Q15758) | 0.064 (inactive)
38 | RRP12 (UniProt Q5JTH9) | -0.118 (inactive)
39 | RSRC2 (UniProt Q7L4I2) | 0.049 (inactive)
40 | RBM17 (UniProt Q96I25) | -0.039 (inactive)
41 | RAB8B (UniProt Q92930) | -0.058 (inactive)
42 | RPP14 (UniProt O95059) | -0.01 (inactive)
43 | RNASEH2A (UniProt O75792) | 0.029 (inactive)
44 | RNF187 (UniProt Q5TA31) | 0.001 (inactive)
45 | SCO2 (UniProt O43819) | 0.087 (inactive)
46 | RPL31 (UniProt P62899) | -0.003 (inactive)
47 | RSRC1 (UniProt Q96IZ7) | 0.042 (inactive)
48 | RNF14 (UniProt Q9UBS8) | -0.042 (inactive)
49 | SCAF8 isoform 2 (UniProt Q9UPN6) | -0.09 (inactive)
50 | RBM4 (UniProt Q9BWF3) | -0.1 (inactive)

Row | Target | log2 fold change
51 | RPRD1B (UniProt Q9NQG5) | -0.126 (inactive)
52 | RNF2 (UniProt Q99496) | -0.105 (inactive)
53 | RPTOR (UniProt Q8N122) | -0.01 (inactive)
54 | SLC12A5 (UniProt Q9H2X9) | 0.053 (inactive)
55 | RPS6KA1 isoform 2 (UniProt Q15418) | -0.067 (inactive)
56 | RCN3 (UniProt Q96D15) | 0.107 (inactive)
57 | RRP36 (UniProt Q96EU6) | -0.067 (inactive)
58 | RTN4IP1 (UniProt Q8WWV3) | 0.43 (inactive)
59 | RPS4X (UniProt P62701) | -0.017 (inactive)
60 | RECQL (UniProt P46063) | -0.012 (inactive)
61 | RPS27A (UniProt P62979) | 0.107 (inactive)
62 | RAC3 (UniProt P60763) | 0.11 (inactive)
63 | SART3, A0A499FI31 | -0.13 (inactive)
64 | RAC1 (UniProt P63000) | -0.041 (inactive)
65 | RBM22 (UniProt Q9NW64) | -0.013 (inactive)
66 | RFC3 (UniProt P40938) | 0.032 (inactive)

compound: CN1CC[C@H](c2c(O)cc(O)c3c(=O)cc(-c4ccccc4Cl)oc23)[C@H](O)C1 [alvocidib]; test: as above
Outline: as §1

Row | Target | log2 fold change
67 | SCAF11 (UniProt Q99590) | 1.25 (active)
68 | SASH1 (UniProt O94885) | -0.035 (inactive)
69 | RRP9 (UniProt O43818) | 0.057 (inactive)
70 | SLC1A5 (UniProt Q15758) | -0.027 (inactive)
71 | RRP12 (UniProt Q5JTH9) | 0.233 (inactive)
72 | RSRC2 (UniProt Q7L4I2) | 0.055 (inactive)
73 | RBM17 (UniProt Q96I25) | -0.018 (inactive)
74 | RAB8B (UniProt Q92930) | -0.098 (inactive)
75 | RPP14 (UniProt O95059) | 0.007 (inactive)
76 | RNASEH2A (UniProt O75792) | -0.107 (inactive)
77 | RNF187 (UniProt Q5TA31) | -0.092 (inactive)
78 | SCO2 (UniProt O43819) | 0.006 (inactive)
79 | RPL31 (UniProt P62899) | 0.294 (inactive)
80 | RSRC1 (UniProt Q96IZ7) | -0.027 (inactive)
81 | RNF14 (UniProt Q9UBS8) | -0.112 (inactive)
82 | SCAF8 isoform 2 (UniProt Q9UPN6) | -0.167 (inactive)
83 | RBM4 (UniProt Q9BWF3) | -0.037 (inactive)

Row | Target | log2 fold change
84 | RPRD1B (UniProt Q9NQG5) | -0.082 (inactive)
85 | RNF2 (UniProt Q99496) | -0.149 (inactive)
86 | RPTOR (UniProt Q8N122) | 0.123 (inactive)
87 | SLC12A5 (UniProt Q9H2X9) | -0.067 (inactive)
88 | RPS6KA1 isoform 2 (UniProt Q15418) | -0.012 (inactive)
89 | RCN3 (UniProt Q96D15) | -0.133 (inactive)
90 | RRP36 (UniProt Q96EU6) | 0.211 (inactive)
91 | RTN4IP1 (UniProt Q8WWV3) | -0.27 (inactive)
92 | RPS4X (UniProt P62701) | 0.247 (inactive)
93 | RECQL (UniProt P46063) | -0.073 (inactive)
94 | RPS27A (UniProt P62979) | 0.136 (inactive)
95 | RAC3 (UniProt P60763) | -0.042 (inactive)
96 | SART3, A0A499FI31 | -0.291 (active)
97 | RAC1 (UniProt P63000) | -0.031 (inactive)
98 | RBM22 (UniProt Q9NW64) | 0.081 (inactive)
99 | RFC3 (UniProt P40938) | -0.036 (inactive)
